PubChem BioAssay (Tox21)
Inconclusive results are not listed. Entries that show only a call come without a potency. Activity calls are given as the source filed them. Unless noted, the call rests on the fitted dose curve; in most records, active means well fitted curve in the direction sought with a large enough effect in the repeat runs; inconclusive means weak or mixed curves; inactive means no such curve, though single readings can be large; an effect the other way counts as inactive or inconclusive.

Tests used:
[1] = qHTS assay for small molecule agonists of the p53 signaling pathway (AID 651631; calls by dose curve; further: nearly all actives have a fitted effect of over 15% in size)
In short: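 Agonist mode screen using a stably integrated beta-lactamase gene under p53 response elements in HCT-116 cells. Compound exposure lasts 16 h at 37 °C; fluorescence intensity is measured following 2 h FRET substrate loading.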

[2] = qHTS assay for small molecules that induce genotoxicity in human embryonic kidney cells expressing luciferase-tagged ATAD5 (AID 651632); further: nearly all actives have a fitted effect of over 15% in size; further: potency means the concentration at half of the fitted maximal effect
In short: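 Cells were seeded at 2,000 per well, dosed with compound, and incubated 16 hr at 37C in 5% CO2. Luciferase activity was then quantified after a 30 min room-temperature incubation with Amplite.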

[3] = qHTS assay for small molecule agonists of the p53 signaling pathway - cell viability (AID 651633; calls by dose curve;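 further: p53RE-bla HCT reporter cells with a stable beta-lactamase p53 reporter; nearly all actives have a fitted effect of over 30% in size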)
In short: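 p53RE-bla cells were treated with compound for 16 hours at 37 C. Cytotoxicity was then measured as CellTiter-Glo luminescence after 30 min at room temperature.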

[4] = qHTS assay for small molecules that induce genotoxicity in human embryonic kidney cells expressing luciferase-tagged ATAD5 - cell viability (AID 651634; calls by dose curve; further: nearly all actives have a fitted effect of over 25% in size)
In short: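 Cells (HEK293T, luciferase-tagged ATAD5) are seeded at 2,000 per well, dosed with compound or DMSO vehicle, and incubated 15.5 hr at 37C and 5% CO2. CellTiter-Fluor is added for 30 min before fluorescence is measured.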

[5] = qHTS assay for small molecule disruptors of the mitochondrial membrane potential - cell viability (AID 720634; calls by dose curve;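 further: human HepG2 liver cancer cells; nearly all actives have a fitted effect of over 20% in size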)
In short: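 Cytotoxicity was measured by ATP quantitation in HepG2 wells that had first been treated with compound for 1 hr and stained with m-MPI dye; CellTiter-Glo incubation was 30 min at room temperature.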

[6] = qHTS assay to test for compound auto fluorescence at 590 nm (red) in HepG2 cells (AID 720674)
In short: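 HepG2 cells, 2,000 per well in MEM with 10% FBS, attached overnight at 37 C, then got 23 nL compound or DMSO. After 1 hr at 37 C, 5% CO2, red fluorescence was read at 540/590 nm against Rose Bengal sodium as reference.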

[7] = qHTS assay to test for compound auto fluorescence at 535 nm (green) in HepG2 cells (AID 720675)
[8] = qHTS assay to test for compound auto fluorescence at 460 nm (blue) in HEK293 cells (AID 720678)
In short: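 HEK293 cells (2,000 per well, medium with 10% dialyzed FBS) attached for 4-5 hr at 37C, then received compound and stood overnight at 37C, 5% CO2. Blue fluorescence was read at Ex/Em 405/460 nm and expressed relative to triamterene.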

[9] = qHTS assay to test for compound auto fluorescence at 590 nm (red) in HEK293 cells (AID 720679)
In short: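 HEK293 cells (2,000/well, medium with 10% dialyzed FBS) attached for 4-5 hr at 37C, received 23 nL compound and were incubated overnight at 37C, 5% CO2. Red fluorescence was then read at 540/590nm Ex/Em, referenced to Rose Bengal sodium.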

[10] = qHTS assay to test for compound auto fluorescence at 535 nm (green) in HEK293 cells (AID 720680)
[11] = qHTS assay to test for compound auto fluorescence at 460 nm (blue) in HEK293 cell free culture (AID 720681)
In short: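 Compounds were added to cell-free DMEM with 10% FBS and fluorescence read directly. The blue channel used 405 nm excitation and 460 nm emission, with triamterene as the reference fluorophore.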

[12] = qHTS assay to test for compound auto fluorescence at 535 nm (green) in HEK293 cell free culture (AID 720682)
In short: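 No cells present: wells hold DMEM supplemented with 10% FBS, into which compound or vehicle is pinned. Green emission is then recorded (485 nm excitation, 535 nm emission) and scaled to fluorescein.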

[13] = qHTS assay to test for compound auto fluorescence at 590 nm (red) in HEK293 cell free culture (AID 720683)
In short: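 Cell-free wells of DMEM with 10% FBS received compound, and intrinsic fluorescence was read at excitation/emission 540/590 nm. Values expressed as equivalence to Rose Bengal sodium.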

[14] = qHTS assay to test for compound auto fluorescence at 590 nm (red) in HepG2 cell free culture (AID 720684)
In short: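 Auto fluorescence equivalency versus Rose Bengal sodium, red channel Ex/Em 540/590 nm; compounds in cell-free MEM/10% FBS; DMSO vehicle control.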

[15] = qHTS assay to test for compound auto fluorescence at 535 nm (green) in HepG2 cell free culture (AID 720686)
[16] = qHTS assay to test for compound auto fluorescence at 460 nm (blue) in HepG2 cells (AID 720687)
In short: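 HepG2 cells in MEM with 10% FBS, attached overnight at 37 C, were exposed to compound or DMSO for 1 hr at 37 C, 5% CO2. Blue fluorescence was read at 405/460 nm, with triamterene as reference fluorophore.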

[17] = qHTS assay to test for compound auto fluorescence at 460 nm (blue) in HepG2 cell free culture (AID 720685)
In short: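 Cell-free plates of MEM plus 10% FBS received 23 nL compound or DMSO vehicle; blue-channel (405/460 nm) intensity scored against triamterene as reference fluorophore.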

[18] = biological target: Glucocorticoid receptor (Homo sapiens) (UniProt P04150); experiment: qHTS assay to identify small molecule agonists of the glucocorticoid receptor (GR) signaling pathway (AID 720691; active means well fitted activation curve with a large enough effect in the signal ratio in the repeat runs, not every such curve was filed as active; the % refers to the signal ratio); conditions: GR-bla HeLa, beta-lactamase reporter ratio, 18 h; activation: at 62.4 µM (top of the series)
Sequence of Glucocorticoid receptor (Homo sapiens) (P04150 whole entry, looked up): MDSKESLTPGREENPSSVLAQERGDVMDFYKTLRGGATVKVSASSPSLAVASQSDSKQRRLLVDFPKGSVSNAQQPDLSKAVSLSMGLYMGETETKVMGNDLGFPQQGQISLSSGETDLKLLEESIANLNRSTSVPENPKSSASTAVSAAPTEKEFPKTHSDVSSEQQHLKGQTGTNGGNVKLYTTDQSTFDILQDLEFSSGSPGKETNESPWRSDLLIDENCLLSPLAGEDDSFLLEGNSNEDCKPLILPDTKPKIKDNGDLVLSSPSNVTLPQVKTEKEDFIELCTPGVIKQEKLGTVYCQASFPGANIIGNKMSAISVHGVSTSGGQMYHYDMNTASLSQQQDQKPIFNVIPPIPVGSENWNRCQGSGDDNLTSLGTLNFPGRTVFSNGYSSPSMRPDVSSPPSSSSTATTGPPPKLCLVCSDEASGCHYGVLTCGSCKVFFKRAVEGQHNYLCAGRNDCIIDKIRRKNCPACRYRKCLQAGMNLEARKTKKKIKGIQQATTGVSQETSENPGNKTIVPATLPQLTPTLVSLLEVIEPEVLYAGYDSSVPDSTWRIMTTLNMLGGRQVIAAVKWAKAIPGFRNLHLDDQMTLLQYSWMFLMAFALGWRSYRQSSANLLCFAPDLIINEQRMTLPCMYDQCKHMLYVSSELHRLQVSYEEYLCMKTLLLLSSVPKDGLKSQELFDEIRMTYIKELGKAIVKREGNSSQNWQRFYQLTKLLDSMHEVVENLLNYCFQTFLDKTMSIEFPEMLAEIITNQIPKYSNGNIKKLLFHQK
In short: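 Steps: seed GR-bla HeLa cells, incubate 4 h at 37 C/5% CO2; pin-transfer DMSO-dissolved compounds; incubate 18 h at 37 C; add LiveBLAzer B/G FRET substrate; after 2 h at room temperature, measure fluorescence.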

[19] = biological target: Glucocorticoid receptor (Homo sapiens) (UniProt P04150); experiment: qHTS assay to identify small molecule antagonists of the glucocorticoid receptor (GR) signaling pathway (AID 720692; active means well fitted inhibition curve with a large enough effect in the signal ratio in the repeat runs, not every such curve was filed as active; the % refers to the signal ratio)
In short: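 Antagonism was scored as loss of dexamethasone-driven (5 nM final) reporter signal in HeLa cells bearing a glucocorticoid response element–beta-lactamase construct, after 18 h compound exposure at 37 C and 2 h FRET substrate loading.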

SMILES | Potency [1] | Potency [2] | Potency [3] | Potency [4] | Potency [5] | Potency [6] | Potency [7] | Potency [8] | Potency [9] | Potency [10] | Potency [11] | Potency [12] | Potency [13] | Potency [14] | Potency [15] | outcome [16] | outcome [17] | Potency [18] | Potency [19]
O=S(=O)(O)CCCS(=O)(=O)O | inactive | inactive | inactive | inactive | inactive | inactive | inactive | inactive | inactive | inactive | inactive | inactive | inactive | inactive | inactive | inactive | – | – | –
CC(C(=O)O)c1ccc(N2Cc3ccccc3C2=O)cc1 (stereo not given) | inactive | 0.596 µM (active) | inactive | inactive | – | inactive | inactive | inactive | inactive | inactive | inactive | inactive | inactive | inactive | inactive | inactive | inactive | inactive | –
CC(O)[C@@H]1NC(=O)[C@H](CCCCN)NC(=O)[C@@H](Cc2c[nH]c3ccccc23)NC(=O)[C@H](Cc2ccccc2)NC(=O)[C@@H](NC(=O)[C@H](N)Cc2ccccc2)CSSC[C@@H](C(=O)N[C@H](CO)[C@@H](C)O)NC1=O (stereo not given in full) | inactive | inactive | inactive | inactive | inactive | inactive | inactive | – | inactive | inactive | inactive | inactive | inactive | inactive | inactive | inactive | inactive | inactive | inactive
CC1(C)[C@@H]2CC[C@@]1(C)[C@H](OC(=O)CSC#N)C2 | inactive | inactive | inactive | inactive | inactive | inactive | inactive | – | inactive | inactive | inactive | inactive | inactive | inactive | inactive | inactive | inactive | – | –
O=C(O[C@H]1CN2CCC1CC2)N1CCc2ccccc2[C@@H]1c1ccccc1 | inactive | inactive | inactive | inactive | inactive | inactive | inactive | inactive | inactive | inactive | inactive | inactive | inactive | inactive | inactive | inactive | inactive | inactive | inactive
OC[C@H]1O[C@@H](n2cnc3c2NC=NC[C@H]3O)C[C@@H]1O | inactive | inactive | inactive | inactive | inactive | inactive | inactive | inactive | inactive | inactive | inactive | inactive | inactive | inactive | inactive | inactive | – | inactive | inactive
CCc1ccc(S(=O)(=O)O)cc1 | inactive | inactive | inactive | inactive | inactive | inactive | inactive | inactive | inactive | inactive | inactive | inactive | inactive | inactive | inactive | inactive | – | – | –
